Screening data from PubChem BioAssay.
SNCA viab count = counter-screen for SNCA expression inhibitors: cell viability | HEK-293-SNCA-luc viability, GF-AFC fluorescence, 24 h | Potency, µM (highest dose often 57.1 µM), for inactives: at the top dose activity change, negative = cytotoxicity, most hits filed as cytotoxic | actives 0.12% (n = 150,000) | AID 1671193;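 also: potency is read from the fitted curve at half-maximal effect; 0% = DMSO-treated cells and -100% = medium-only wells without cells; nearly all actives have a fitted effect of over 30% in size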
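HEK-293-SNCA-luc cells (1500/well) plated 24 h, then exposed 24 h to a dilution series; GF-AFC added 30 min at 37C, fluorescence 405/540 nm; normalised to medium-only and DMSO wells, Hill fit.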
IP6K1 inhibitor = IP6K1 kinase inhibition; AID 1645851; Q92551; actives 0.81% (n = 140,000); IP6K1 kinase, ADP-Glo luminescence, 2 h; stronger effect = lower value; activity change, % (series mostly up to about 58 µM); in the data active = activity change below about -25%; also: % is scaled to controls: 0 for no effect and ±100 for the full control effect
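ADP-Glo luminescence measures ADP made by human IP6K1 during a 2 h RT reaction with ATP/IP6 (mix at 1.3 mM/130 uM); top library doses 57.5 and 19.1 uM final.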
SNCA expr inh = inhibitors of alpha-synuclein (SNCA) gene expression; Potency, µM (series often up to 57.2 µM), for inactives: at the highest dose activity change, negative = inhibition, usual class: inhibitors; HEK-293 SNCA-luciferase knock-in, luminescence, 24 h; actives 0.17% (n = 140,000);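 also: potency is read from the fitted curve at half-maximal effect; plate controls were DMSO cells for no effect and cell-free wells for full effect; nearly all actives have a fitted effect of over 45% in size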
KDM5B inh = KDM5B demethylase inhibition | Potency, µM (series often up to 57.7 µM), hits mostly inhibitors | Q9UGL1 | KDM5B demethylase, FDH-coupled NADH fluorescence (FDH is formaldehyde dehydrogenase) | actives 2.6% (n = 220,000) | AID 1347165; also: potency is read from the fitted curve at half-maximal effect; 0% is about no effect; nearly all actives have a fitted effect of over 70% in size
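KDM5BΔAP (200 nM final) in 50 mM HEPES pH 7.5, 0.01% Tween-20 was preincubated 10 min at RT with compound over a concentration range. Substrate mix (H3K4me3 12.5 µM, α-KG 25 µM, Fe²⁺, ascorbate, NAD⁺, FDH) was added, and NADH fluorescence change over 30 min gave dose-response curves.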
Numbers without * were called inactive; [ ] = remark or other dose. Shown are actives, neighbours in structure and some others; about 2.9% of the full set was active somewhere. Unless noted, calls follow the shape of the dose curve; as a rule, active = well fitted curve in the direction sought with a large enough effect; inconclusive = small, poorly fitted or top-dose-only effect, or another doubt; inactive = no such curve, though single readings can be large; an effect the other way counts as inactive or inconclusive.

`O=C1NCCN2CC3(CCN(C(=O)Nc4ccccc4)CC3)CC12` (centres undefined) gave SNCA viab count -7%, IP6K1 inhibitor 5, SNCA expr inh -6% and KDM5B inh inconclusive.
For O=C(c1cc(=O)[nH]c(=O)[nH]1)N1CCc2onc(-c3ccccc3F)c2C1 the results were SNCA viab count 3%, IP6K1 inhibitor 18, SNCA expr inh -3% and KDM5B inh inactive.
Screening O=C(c1cccs1)N1CCCCCCC1 returned KDM5B inh inactive.
Screening CCOCC(=O)Nc1nn(-c2ccc(F)cc2)c2cccc(N3CCOC3=O)c12 returned SNCA viab count 2%, IP6K1 inhibitor 3, SNCA expr inh 40% and KDM5B inh 25µM*.
`CC1(C(=O)N2CCC(c3ccccc3)CC2)CCc2cnc(N3CCOCC3)nc21` (centres undefined) gave SNCA viab count -14%[87.6 µM], IP6K1 inhibitor 4, SNCA expr inh inconclusive and KDM5B inh 32µM*.
O=C(O)Cn1ccc2cc(OCC3CCN(C(=O)Cc4ccccc4)CC3)cnc21 was read as SNCA viab count 3%[87.6 µM], IP6K1 inhibitor -4, SNCA expr inh -12%[87.6 µM] and KDM5B inh 40µM*.
CN(C(=O)CSc1nc2ccc(NC(=O)c3cccs3)cc2s1)c1ccccc1 was read as SNCA viab count inconclusive, IP6K1 inhibitor 3, SNCA expr inh inconclusive and KDM5B inh inconclusive.
COc1ccc(Oc2cc(NC(=O)C3CCN(S(C)(=O)=O)CC3)ccc2OC)cc1 was read as KDM5B inh inactive.
O=C(C1CCCCC1)N1CC[C@](O)(c2ccccc2)[C@H](N2CCCC2)C1 was read as SNCA viab count -27%, IP6K1 inhibitor 22, SNCA expr inh 15% and KDM5B inh 8.9µM*.
COc1cccc(-c2cc3c(=O)n(CCNC(=O)c4ccc(Cl)cc4)ccn3n2)c1 was read as SNCA viab count 2%, IP6K1 inhibitor -7, SNCA expr inh 4% and KDM5B inh inconclusive.
Screening COC[C@@H]1CN(c2cnccn2)C[C@H]1C(=O)NCCc1cccnc1 returned SNCA viab count 4%, IP6K1 inhibitor 8, SNCA expr inh inconclusive and KDM5B inh 25µM*.
For COc1cccc(CNC(=O)N[C@@H]2CN(c3ncccn3)C[C@H]2CN(C)C)c1 the results were SNCA viab count 8%, IP6K1 inhibitor 24, SNCA expr inh 16% and KDM5B inh 28µM*.
Screening CN1CC2(CCCN(CC3CC3)C2)c2cc(C(=O)NCCc3ccccn3)ccc21 (centres undefined) returned SNCA viab count 3%[87.6 µM], IP6K1 inhibitor 2, SNCA expr inh 2%[87.6 µM] and KDM5B inh 40µM*.
Screening COCCNC(=O)c1cc(-c2ccc(OC)cc2)nc2c1c(C1CCNC1)nn2C (centres undefined) returned SNCA viab count 9%, IP6K1 inhibitor -2, SNCA expr inh -15% and KDM5B inh inconclusive.
`COCc1cc(=O)n(CC(=O)Nc2ccc(Br)cc2)c(N2CCOCC2)n1` gave SNCA viab count -10%, IP6K1 inhibitor 11, SNCA expr inh 16% and KDM5B inh inactive.
For COc1ccc(-c2ccnc3nc(C4CCC4)nn23)cc1OC the results were SNCA viab count 5%, IP6K1 inhibitor 6, SNCA expr inh 32% and KDM5B inh inconclusive.
`Cn1c(C(=O)NC2CCN(Cc3ccccc3)CC2)cc2c1CCN(Cc1ccccc1)C2` gave SNCA viab count -2%, IP6K1 inhibitor -8, SNCA expr inh -29% and KDM5B inh 20µM*.
Screening C[S+](=O)([O-])Nc1cccc(-c2cc(-c3cccnc3)c3cncn3c2)c1 returned SNCA viab count -9%[87.6 µM], IP6K1 inhibitor -11, SNCA expr inh 2%[87.6 µM] and KDM5B inh 35µM*.
For Cc1ccc(C(=O)N2CCCn3cc(-c4ccccc4)nc32)cn1 the results were SNCA viab count -22%, IP6K1 inhibitor -5, SNCA expr inh 92% and KDM5B inh inconclusive.
For O=C(NCc1nnc2ccc(-c3ccccc3)nn12)c1ccc(Cl)cc1 the results were SNCA viab count -15%, IP6K1 inhibitor 5, SNCA expr inh 1% and KDM5B inh 28µM*.
Screening COc1ccc(-c2nc(-c3ccccc3)nc3c2CN(C(=O)N(C)C)CC3)cc1 returned SNCA viab count -11%, IP6K1 inhibitor 3, SNCA expr inh 14% and KDM5B inh inconclusive.
Screening O[C@@H]1C[C@@H](c2nc(-c3ccccn3)no2)N(Cc2cc3ccccc3o2)C1 returned SNCA viab count -2%[87.6 µM], IP6K1 inhibitor 12, SNCA expr inh 94%[87.6 µM] and KDM5B inh 32µM*.
`COC(=O)c1sccc1NC(=O)N1CCCC1c1noc(COc2ccc(F)cc2)n1` (centres undefined) gave SNCA viab count -7%, IP6K1 inhibitor 7, SNCA expr inh 3% and KDM5B inh 32µM*.
For CSCC[C@@H](C(=O)Nc1cccc(F)c1)N1Cc2ccccc2C1=O the results were SNCA viab count -10%, IP6K1 inhibitor 4, SNCA expr inh -5% and KDM5B inh inactive.
COc1ccc(-c2cc3nc4c(c(=O)n3[nH]2)CN(C(=O)c2ccc3[nH]ccc3c2)CC4)cc1 was read as SNCA viab count 3%, IP6K1 inhibitor 0, SNCA expr inh inconclusive and KDM5B inh 16µM*.
`O=C1CCC2(CCCO2)CCN1Cc1c(F)cccc1F` (centres undefined) gave SNCA viab count -11%, IP6K1 inhibitor 13, SNCA expr inh 2% and KDM5B inh inactive.
COc1cccc(C(=O)N[C@@H]2CN(c3ccccn3)C[C@H]2CN(C)C)c1OC was read as SNCA viab count 1%, IP6K1 inhibitor 22, SNCA expr inh -9% and KDM5B inh 28µM*.
`N#C/C(=C/c1csc(-c2ccsc2)n1)C(=O)NC1CC1` gave KDM5B inh inactive.
CCOC(=O)C1C(c2ccc(OC)c(OC)c2)NC(=O)NC1(O)C(F)(F)F (centres undefined) was read as KDM5B inh inactive.
C=CCc1c(C)nc2nc(SCC(=O)Nc3ccc(C)c(C)c3)nn2c1C was read as SNCA viab count 2%, IP6K1 inhibitor -5, SNCA expr inh -27% and KDM5B inh inactive.
Cc1cccc(C(=O)Nc2ccc(S(=O)(=O)N(Cc3ccccc3)c3ccccc3)cc2)c1 was read as SNCA viab count 5%, IP6K1 inhibitor -11, SNCA expr inh 20% and KDM5B inh inconclusive.
Screening CC1=C(c2ccc(C(C)C)cc2)S(=O)(=O)N=C1N1CCC(C(=O)NCc2ccccc2)CC1 returned SNCA viab count 5%, IP6K1 inhibitor -12, SNCA expr inh -21% and KDM5B inh inactive.
COc1ccc(C(=O)NCc2nnc3ccc(-c4ccc(C)cc4)nn23)c(C)c1 was read as SNCA viab count -8%, IP6K1 inhibitor 10, SNCA expr inh -16% and KDM5B inh 28µM*.
`O=C(c1nnn2cc(-c3ccccc3)[nH]c(=O)c12)N1CCCCCC1` gave SNCA viab count -1%, IP6K1 inhibitor -9, SNCA expr inh 80% and KDM5B inh inconclusive.
O=C(c1noc(-c2ccc(F)cc2)n1)N1CCN(c2ccccc2)CC1 was read as SNCA viab count 0%, IP6K1 inhibitor -16, SNCA expr inh 32% and KDM5B inh inconclusive.
Cc1ccc(S(=O)(=O)Nc2cc(=O)[nH]c(SCC(=O)Nc3ccccc3C(F)(F)F)n2)cc1 was read as KDM5B inh inactive.
